Measured values as given in the supplement of paper PMC12645437, “Orthogonal IMiD-Degron Pairs Induce Selective Protein Degradation in Cells” (ACS Chemical Biology, 2025).
Over roughly 8,300 sequences, “log2 fold change of degron read counts, EGFP-low vs EGFP+ sorted cells (limma voom), compound-induced degradation” has its median near -1.1; the highest 2% begin near 3.2. The list comes from a sample in which the highest values are over-represented; it also holds similar and randomly drawn sequences.

T1: CRBN, Q96SW2
T1 chain: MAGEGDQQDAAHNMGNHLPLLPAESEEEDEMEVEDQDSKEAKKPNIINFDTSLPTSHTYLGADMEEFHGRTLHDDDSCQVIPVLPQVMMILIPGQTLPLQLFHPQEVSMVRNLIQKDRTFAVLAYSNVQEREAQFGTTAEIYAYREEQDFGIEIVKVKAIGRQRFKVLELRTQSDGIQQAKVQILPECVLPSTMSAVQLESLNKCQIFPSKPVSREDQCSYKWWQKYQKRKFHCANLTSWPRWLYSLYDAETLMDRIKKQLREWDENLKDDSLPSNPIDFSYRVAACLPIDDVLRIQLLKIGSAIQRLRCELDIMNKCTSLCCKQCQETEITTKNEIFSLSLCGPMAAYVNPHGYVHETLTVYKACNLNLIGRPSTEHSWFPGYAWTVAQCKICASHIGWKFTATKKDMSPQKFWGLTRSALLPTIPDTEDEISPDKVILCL


Biological target: T1, CRBN, Q96SW2
Assay: log2 fold change of degron read counts, EGFP-low vs EGFP+ sorted cells (limma voom), compound-induced degradation; higher = more compound-induced degradation of the degron-EGFP fusion; degrons are variants of IKZF1/3 zinc finger 2; compound dose not given here
Conditions: Jurkat, 18 h
[1] = compound: compound 19 (5-tert-butyl-thalidomide)
[2] = compound: compound 22 (5-morpholino-thalidomide)
[3] = compound: compound 33 (diphenyl IMiD analogue)
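Also: pooled lentiviral library of zinc finger degron-EGFP fusions in mCherry-positive Jurkat cells, FACS-sorted after compound exposure, with degron abundance counted by next-generation sequencing.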

Sequence	log2 fold change of degron read counts [1]	log2 fold change of degron read counts [2]	log2 fold change of degron read counts [3]	log2 fold change of degron read counts (compound: thalidomide)
FWCEICGRSFTQKGNLLRHIKL [46F_47W_49E_50I_52G_53R_54S_55F_67L_, Q9UKT9]	0.727	1.06	0.626	-1.3
FWCPVCGAFFTQKGNLLRHIKL [46F_47W_49P_50V_52G_53A_54F_55F_67L_, Q9UKT9]	2.23	2.56	1.97	0.614
FICNVCGACFTQKGNLLRHIKL [46F_47I_49N_50V_52G_53A_54C_55F_67L_, Q9UKT9]	-2.35	-0.443	0.594	0.469
FRCNQCGHHFTQKGNLLRHIKL [46F_47R_49N_50Q_52G_53H_54H_55F_67L_, Q9UKT9]	-2.62	-2.49	-2.68	-2.74
FMCNVCGAVFTQKGNLLRHIKL [46F_47M_49N_50V_52G_53A_54V_55F_67L_, Q9UKT9]	-2.62	-1.87	0.807	-0.813
FCCEVCGAWFTQKGNLLRHIKL [46F_47C_49E_50V_52G_53A_54W_55F_67L_, Q9UKT9]	-0.654	-0.581	0.156	-0.895
FKCEICGADFTQKGNLLRHIKL [46F_47K_49E_50I_52G_53A_54D_55F_67L_, Q9UKT9]	-1.37	-3.36	-2.54	-1.55
FFCPQCGAHFTQKGNLLRHIKL [46F_47F_49P_50Q_52G_53A_54H_55F_67L_, Q9UKT9]	0.0594	0.455	0.502	-0.835
FSCPICGRAFTQKGNLLRHIKL [46F_47S_49P_50I_52G_53R_54A_55F_67L_, Q9UKT9]	-0.662	-1.1	0.646	0.0583
FNCPICGAQFTQKGNLLRHIKL [46F_47N_49P_50I_52G_53A_54Q_55F_67L_, Q9UKT9]	2.48	1.86	1.27	1.1
FGCPICGAQFTQKGNLLRHIKL [46F_47G_49P_50I_52G_53A_54Q_55F_67L_, Q9UKT9]	3.58	2.65	1.84	1.37
FQCPICGAQFTQKGNLLRHIKL [46F_47Q_49P_50I_52G_53A_54Q_55F_67L_, Q9UKT9]	0.697	2.72	2.41	3.65
FDCPICGAQFTQKGNLLRHIKL [46F_47D_49P_50I_52G_53A_54Q_55F_67L_, Q9UKT9]	2.24	1.5	1.26	2.56
FCCPICGAQFTQKGNLLRHIKL [46F_47C_49P_50I_52G_53A_54Q_55F_67L_, Q9UKT9]	2.39	2.66	2.87	1.93
FHCPICGAQFTQKGNLLRHIKL [46F_47H_49P_50I_52G_53A_54Q_55F_67L_, Q9UKT9]	2.46	2.8	2.49	1.66
FMCEICGHLFTQKGNLLRHIKL [46F_47M_49E_50I_52G_53H_54L_55F_67L_, Q9UKT9]	-2.89	-3.26	-2.2	-2.63
FNCPICGRWFTQKGNLLRHIKL [46F_47N_49P_50I_52G_53R_54W_55F_67L_, Q9UKT9]	-0.803	-0.856	0.232	-0.248
FTCSVCGHFFTQKGNLLRHIKL [46F_47T_49S_50V_52G_53H_54F_55F_67L_, Q9UKT9]	-1.8	-2.26	-2.2	-2.2
FCCDQCGAQFTQKGNLLRHIKL [46F_47C_49D_50Q_52G_53A_54Q_55F_67L_, Q9UKT9]	-1.9	-1.68	-1.17	-2.37

Sequence	log2 fold change of degron read counts [1]	log2 fold change of degron read counts [2]	log2 fold change of degron read counts [3]	log2 fold change of degron read counts (compound: thalidomide)
FWCNQCGRSFTQKGNLLRHIKL [46F_47W_49N_50Q_52G_53R_54S_55F_67L_, Q9UKT9]	-1.96	-2.11	-1.99	-2.07
LVCEICGFDCTQKGNLLRHIKL [46L_47V_49E_50I_52G_53F_54D_55C_67L_, Q9UKT9]	-3.07	-2.83	-2.91	-1.81
FDCNQCGAFFTQKGNLLRHIKL [46F_47D_49N_50Q_52G_53A_54F_55F_67L_, Q9UKT9]	-1.58	-1.99	-2.03	-1.65
FRCDVCGALFTQKGNLLRHIKL [46F_47R_49D_50V_52G_53A_54L_55F_67L_, Q9UKT9]	-2.19	-2.03	0.228	-1.08
LNCPICGFDCTQKGNLLRHIKL [46L_47N_49P_50I_52G_53F_54D_55C_67L_, Q9UKT9]	-1.95	-1.67	-1.11	-0.883
FRCEQCGASFTQKGNLLRHIKL [46F_47R_49E_50Q_52G_53A_54S_55F_67L_, Q9UKT9]	-1.07	-1.32	0.513	-0.516
LLCEICGFRCTQKGNLLRHIKL [46L_47L_49E_50I_52G_53F_54R_55C_67L_, Q9UKT9]	0.785	-1.31	0.385	2.48
LKCEICGFRCTQKGNLLRHIKL [46L_47K_49E_50I_52G_53F_54R_55C_67L_, Q9UKT9]	-1.07	-2.46	-2.5	-0.336
LACEICGFMCTQKGNLLRHIKL [46L_47A_49E_50I_52G_53F_54M_55C_67L_, Q9UKT9]	2.65	1.33	0.0952	0.132
LCCEICGFMCTQKGNLLRHIKL [46L_47C_49E_50I_52G_53F_54M_55C_67L_, Q9UKT9]	1.12	1.14	1.45	1.31
LQCEICGFRCTQKGNLLRHIKL [46L_47Q_49E_50I_52G_53F_54R_55C_67L_, Q9UKT9]	1.29	1.55	1.26	3.58
LACEICGFICTQKGNLLRHIKL [46L_47A_49E_50I_52G_53F_54I_55C_67L_, Q9UKT9]	1.83	0.461	-0.53	-0.408
LICEICGFRCTQKGNLLRHIKL [46L_47I_49E_50I_52G_53F_54R_55C_67L_, Q9UKT9]	1.24	2.26	1.57	3.01
LYCEICGFICTQKGNLLRHIKL [46L_47Y_49E_50I_52G_53F_54I_55C_67L_, Q9UKT9]	2.99	3.26	2.2	0.746
LCCEICGFICTQKGNLLRHIKL [46L_47C_49E_50I_52G_53F_54I_55C_67L_, Q9UKT9]	0.819	0.557	1.54	1.05
LFCEICGFRCTQKGNLLRHIKL [46L_47F_49E_50I_52G_53F_54R_55C_67L_, Q9UKT9]	3.71	3.64	1.36	2.31
LECEICGFRCTQKGNLLRHIKL [46L_47E_49E_50I_52G_53F_54R_55C_67L_, Q9UKT9]	0.728	-0.831	2.02	3.15
LYCEICGFMCTQKGNLLRHIKL [46L_47Y_49E_50I_52G_53F_54M_55C_67L_, Q9UKT9]	3.38	3.27	2.53	1.05
